This is one part of a sample in which hits are shown more often than they occur.
Pf Dd2 growth: Plasmodium falciparum Dd2 growth inhibition. P. falciparum Dd2 growth, SYBR Green, 72 h. hit rate 4.3% among 120,000. Potency, µM (top dose mostly 28.9 µM), without a hit: at the top dose activity, negative = inhibition, hits mostly inhibitors; active means well fitted inhibition curve with a large enough effect;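 further: plate controls were DMSO vehicle for no effect and reference drug for full effect; nearly all actives have a fitted effect of over 65% in size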
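Infected erythrocytes (Dd2, 0.3% parasitemia, 2.5% hematocrit final) are added to compound in RPMI-1640/Albumax II medium, grown 72 h at 37C in low oxygen, then lysed with saponin/Triton-X containing SYBR Green and read by fluorescence.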
* = called active by the depositor; ! = a repeat was not active; [ ] = remark or other dose. Potency means the concentration at half of the fitted maximal effect.

Results for COCCC(=O)N1CCC2(CC1)C(=O)N(C)c1ccccc12 ?
Pf Dd2 growth: 50.1%

What do the screens show for `CC1CCN(CCCNC(=O)C2CCc3sc(C(=O)N4CCCC4)cc3C2)CC1` (configuration not stated)?
Pf Dd2 growth: inactive

Results for COc1ccc(C)cc1Nc1c2c(nc3nc(-c4cccs4)nn13)CCCC2 ?
Pf Dd2 growth: 46.7%[0.594 µM]

Results for COc1ccc(-c2noc(CN(C(=O)C(C)Oc3ccc(C)cc3)C(C)C)n2)cc1 (configuration not stated) ?
Pf Dd2 growth: 10µM*

How did COc1ccc(CNc2oc(COc3cccc(C)c3)nc2C#N)cc1 do in these assays?
Pf Dd2 growth: 0.4%

What do the screens show for `O=C(NCC12CCC=C1N(CC1CC1)C(=O)CC2)c1ccncc1` (configuration not stated)?
Pf Dd2 growth: 9.2%

What do the screens show for `c1ccc(CNc2nc3ccccc3c3nc(-c4ccccc4)nn23)cc1`?
Pf Dd2 growth: 8.91µM*

What do the screens show for `COC(=O)c1sc(-c2ccccc2)cc1NC(=O)c1cccc(F)c1`?
Pf Dd2 growth: inactive[5.79 µM]

Results for CC(C)CNC(=O)c1ccc2c(c1)C1(CCN(C)C1)CN2CC1CCOCC1 (configuration not stated) ?
Pf Dd2 growth: inactive

Results for COc1ccc(NC(=O)c2ccc3c(c2)OCCN(c2ccccc2)C3)c(F)c1 ?
Pf Dd2 growth: 10µM*

How did COc1ccc(-c2cc(N3CCCN(C(=O)c4ccc(C)nc4)CC3)n[nH]2)cc1 do in these assays?
Pf Dd2 growth: inactive

Results for COc1ccc(S(=O)(=O)NCC(c2ccc(N(C)C)cc2)N2CCOCC2)cc1 (configuration not stated) ?
Pf Dd2 growth: -15.7%

Results for COc1ccc(CNC(=O)CN2C(=O)C(c3ccccc3)=NC2(C)C)cc1OC ?
Pf Dd2 growth: 16.5%

Results for COc1ccc(-c2nc3scc(CCNC(=O)c4cccc(Br)c4)n3n2)cc1 ?
Pf Dd2 growth: 1µM*

How did Fc1ccccc1Nc1c2c(nc3ccccc13)CCC2 do in these assays?
Pf Dd2 growth: -22.1%

Results for COc1ccc(-c2[nH]nc3ncc(-c4ccccc4O)nc23)c(C)c1 ?
Pf Dd2 growth: inactive

What do the screens show for `COc1ccccc1N1CCN(C(=O)c2ccc(Nc3nc4ccccc4n4nnnc34)cc2)CC1`?
Pf Dd2 growth: 10µM*

What do the screens show for `COc1ccc(C(=O)n2nc(-c3cccnc3)nc2NCc2ccccc2)cc1OC`?
Pf Dd2 growth: 29.4%

How did CN(Cc1ccc2nsnc2c1)Cc1cc2n(n1)CCCNC2 do in these assays?
Pf Dd2 growth: 4.8%

Results for Cc1ccc(C(=O)N2CCCCCNC(=O)[C@@H]3CCC[C@@H]32)s1 ?
Pf Dd2 growth: -1.6%

What do the screens show for `Cc1ccc(-c2cccc(CN3C4CCC3CN(C(C)C)C4)c2)c(C)c1`?
Pf Dd2 growth: 10µM*

How did CN1Cc2ncnc(N3CCN(c4ncccn4)CC3)c2CN(c2ccccc2)C1=O do in these assays?
Pf Dd2 growth: -4.0%

What do the screens show for `CS(=O)(=O)N1C[C@@H](COc2ccncc2)[C@H](c2ccccn2)C1`?
Pf Dd2 growth: 9.1%

What do the screens show for `Cc1cc(=O)[nH]c2nnc(SCc3ccc(C(F)(F)F)cc3)n12`?
Pf Dd2 growth: inactive

What do the screens show for `Cc1ccc(N2CCC(NC(=O)c3ccc(Br)o3)C2=O)cc1C` (configuration not stated)?
Pf Dd2 growth: inactive

Results for Cc1ccccc1Nc1c(-c2cccnc2)nc2cccc(C)n12 ?
Pf Dd2 growth: -24.2%

Results for CN(C)c1ccc(-c2noc([C@@H]3CCCN3Cc3ccc(CO)o3)n2)cn1 ?
Pf Dd2 growth: 7.94µM*

What do the screens show for `CC(C)C[C@@H]1N[C@H](C(=O)O)Cc2cn(CC3CCC3)c3cccc1c23`?
Pf Dd2 growth: inactive

Results for COc1ccc(CCNC(=O)C(=O)Nc2ccc(C)c(C)c2)cc1 ?
Pf Dd2 growth: 20.2%

What do the screens show for `Cc1nc(N2CCCC2)c2c(C(=O)N3CCN(c4ccccc4)CC3)c(C)oc2n1`?
Pf Dd2 growth: -16.0%

How did COCCC(=O)N1C[C@@H]2CCCN3CCC[C@@H]([C@H]23)[C@H]1CCCC(=O)NCC1CC1 do in these assays?
Pf Dd2 growth: 3.1%

Results for CC(=O)c1ccc(NC(=O)c2ccc3c(c2)N(Cc2cccc(Cl)c2)C(=O)c2ccccc2S3=O)cc1 (configuration not stated) ?
Pf Dd2 growth: 11.2µM*

What do the screens show for `CCc1ccccc1NC(=O)Cn1ccn(Cc2ccccc2)c(=O)c1=O`?
Pf Dd2 growth: -18.8%

What do the screens show for `O=C(NC[C@H]1OC[C@@H](NCc2cccnc2)[C@@H]1O)C1CC1`?
Pf Dd2 growth: 9.0%[44.1 µM]

What do the screens show for `Cc1cnc(C(=O)N2CCOc3ccc(CCC(=O)NCC4CC4)cc3C2)cn1`?
Pf Dd2 growth: -13.9%

What do the screens show for `CCOCC(=O)N1CCC(Oc2nccnc2N(C)C)C1` (configuration not stated)?
Pf Dd2 growth: inactive

How did COc1ccc(-c2nnc([C@H]3CCN(C)C3)o2)cc1 do in these assays?
Pf Dd2 growth: inactive

What do the screens show for `O=C(c1ccccc1)N1CC[C@H](c2nc3ccc(F)cc3[nH]2)C1`?
Pf Dd2 growth: -9.4%[44.1 µM]

Results for COc1cc(OC)c(C(=O)N2CCCn3nc(C(=O)O)cc3C2)cc1OC ?
Pf Dd2 growth: 12.7%

Results for CC(=O)NCCC(=O)N1Cc2ccccc2CC2(CCN(Cc3cccnc3)C2)C1 (configuration not stated) ?
Pf Dd2 growth: 8.8%

What do the screens show for `COCCNC(=O)Cn1ncc2c(C)n(Cc3ccc(C)cc3)c(C)c2c1=O`?
Pf Dd2 growth: -7.4%

How did O=C(NCC1CCN(Cc2cccc(F)c2)CC1)c1cc2ccc3cccnc3c2[nH]1 do in these assays?
Pf Dd2 growth: 7.08µM*

How did Cc1cnc(C2CCC2)n1CCNS(=O)(=O)c1ccccc1 do in these assays?
Pf Dd2 growth: inactive

What do the screens show for `Cn1nccc1C(=O)NCC1Cn2cccc2CN1Cc1ccccc1` (configuration not stated)?
Pf Dd2 growth: -8.3%

What do the screens show for `Cn1cc(CC(=O)N2CCCc3ncc(C(=O)Nc4cccc(C(F)(F)F)c4)cc32)c2ccccc21`?
Pf Dd2 growth: inactive

How did COc1ccc(Cn2nnc(C(=O)Nc3cc(OC)ccc3OC)c2N)cc1 do in these assays?
Pf Dd2 growth: inactive

Results for COc1ccc(Nc2c3c(nc4ccc(NC(=O)/C=C/c5cccc(OC)c5OC)cc24)CCCC3)cc1OC ?
Pf Dd2 growth: 3.98µM*

How did CCn1cc(C(=O)N2CCn3nc(C(=O)Nc4ccccc4)cc3C2)c(C)n1 do in these assays?
Pf Dd2 growth: -20.5%

What do the screens show for `O=S(=O)(N1CCCCC1)N1CCOC(Cc2ccccc2Cl)C1` (configuration not stated)?
Pf Dd2 growth: inactive

Results for COc1ccc(CN2Cc3cc(NC(=O)c4ccccc4F)ccc3OC(C)C2=O)c(OC)c1 (configuration not stated) ?
Pf Dd2 growth: 3.16µM*

Results for COc1ccc(-c2cc3c(nc2OC)nc(CC2CC2)n3C)cc1 ?
Pf Dd2 growth: -9.8%[44.1 µM]

Results for COc1ccccc1CNC(=O)c1ccc(N2CCCC2)c(NC(=O)NCc2ccccc2)c1 ?
Pf Dd2 growth: 8.9%

Results for CN(Cc1ccc(F)cc1)Cc1cccn1C ?
Pf Dd2 growth: -28.8%[44.1 µM]

How did Cc1ccc(Nc2c(-c3ccc(N4CCOCC4)cc3)nc3ccc(Cl)cn23)cc1 do in these assays?
Pf Dd2 growth: 47.1%

Source: PubChem BioAssay
